In PubChem BioAssay (NCATS):
Unmarked numbers belong to inactive results. How the calls were made is not given here.

Tested on: HIV-1 nucleocapsid protein NCp7 (binding to TG oligonucleotide)
Experiment: HIV Nucleocapsid (AID 346);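 further: potency is for inhibitors that block NC binding and lower polarization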
Conditions: HIV-1 NC / fluorescein-TGTGTGTG probe, fluorescence polarization
In short: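 10 nM TG4xF probe with 100 nM nucleocapsid protein in high-salt Hepes pH 7.5 (250mM NaCl) containing 1uM ZnCl2 and reducing agents. Compound inhibition of binding was read as fluorescein polarization after 1 hr at room temperature.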
Potency means the concentration at half of the fitted maximal effect.

| Compound | Potency |
| --- | --- |
| COc1ccccc1CNc1ncnc2ccc(-c3ccccc3OC)cc12 | > 20 µM |
| Cc1noc(C)c1-c1nc(NCCN2CCOCC2)c2ccccc2n1 | > 20 µM |
| COc1ccccc1CN1CC[C@@]2(CCCN(C(=O)c3cccc(F)c3)C2)C1 | > 20 µM |
| Fc1ccc(Nc2ccnc(-c3ccc4c(c3)OCO4)n2)cc1 | > 20 µM |
| CN(C)C(=O)c1ccc(-c2cncnc2NCc2cccs2)cc1 | > 20 µM |
| O=C(Nc1ccccc1)N1CC[C@@]2(CCCN(C(=O)c3cnccn3)C2)C1 | > 20 µM |
| COc1ccccc1CNc1cc(-c2ccccc2OC)ncn1 | > 20 µM |
| COc1ccc(Oc2ncc3nc(-c4cccs4)c(=O)n(Cc4cccs4)c3n2)cc1 | > 20 µM |
| COc1ccc(CNc2ccnc(-c3ccoc3)n2)c(OC)c1 | > 20 µM |
| O=C(c1ccncc1)N1CCC[C@@]2(CCN(Cc3ccccc3)C2)C1 | > 20 µM |
| CN(Cc1ccco1)c1ncnc2ccc(-c3ccccc3Cl)cc12 | > 20 µM |
| N#Cc1ccc(CN2CCCC3(CCN(C(=O)c4ccncc4)CC3)C2)cc1 | > 20 µM |
| O=c1c(-c2cccs2)nc2cncnc2n1C1CC1 | > 20 µM |
| FC(F)(F)c1ccccc1-c1cncnc1-n1ccnc1 | > 20 µM |
| COc1ncc2nc(-c3ccc(F)cc3)c(=O)n(Cc3cccs3)c2n1 | > 20 µM |
| CN1CCCC2(CCN(C(=O)c3cnccn3)CC2)C1 | > 20 µM |
